Reference: PubChem BioAssay (EPA / NIEHS)
Records with an inconclusive call do not appear. Some structures have more than one record in an assay (separate samples or runs), and their calls can disagree. Activity calls are given as the source filed them. Rule for the calls, unless noted: active = hit-call score of the fitted dose curve at least 0.9, where 1 is the maximum; inactive = score below 0.9.

Assays:
[1] = BSK_3C_TissueFactor: BioMAP Diversity Plus: 3C Assay for Tissue Factor Biomarker Activity (AID 2282997); conditions: BioMAP 3C HUVEC, tissue factor biomarker readout; actives raise or lower the signal
Method in brief: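 Human vascular primary cells (umbilical vein endothelium) received test chemical; Tissue Factor was determined by ELISA at 24 h, and both gain and loss of signal versus DMSO were fitted.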

[2] = BSK_3C_uPAR: BioMAP Diversity Plus: 3C Assay for Urokinase-type plasminogen activator receptor (uPAR) Biomarker Activity (AID 2282998); conditions: BioMAP 3C HUVEC, uPAR biomarker ELISA; actives raise or lower the signal
Method in brief: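 Readout: ELISA for surface uPAR. System: human umbilical vein endothelial primary cells, 24 h after chemical exposure. Analysis: bidirectional fit, DMSO baseline.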

[3] = BSK_3C_VCAM1: BioMAP Diversity Plus: 3C Assay for Vascular cell adhesion molecule 1 (VCAM1) Biomarker Activity (AID 2282999); conditions: BioMAP 3C HUVEC, VCAM1 ELISA, cytokine-stimulated; actives raise or lower the signal
Method in brief: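 Human umbilical vein endothelial cells (3C system), biomarker read by ELISA 24 h after dosing; bidirectional fit against DMSO baseline. Cytotoxicity tracked by SRB total-protein staining in parallel cultures at biomarker time.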

[4] = BSK_4H_Eotaxin3: BioMAP Diversity Plus: 4H Assay for Eotaxin 3 Biomarker Activity (AID 2283000); conditions: primary human endothelial cells (HUVEC); actives raise or lower the signal
Method in brief: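 Readout is Eotaxin-3 (CCL26) level by ELISA in primary human umbilical vein endothelial cells harvested 24 h after chemical exposure; activity fitted in both directions against DMSO control.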

[5] = read-out: Intercellular Adhesion Molecule 1 (ICAM1), ICAM1 (gene 3383); assay: BSK_3C_ICAM1: BioMAP Diversity Plus: 3C Assay for Intercellular Adhesion Molecule 1 (ICAM1) Biomarker Activity (AID 2283003); conditions: primary human endothelial cells (HUVEC); actives raise or lower the signal
Method in brief: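 Primary human umbilical vein endothelial cells in the BioMAP 3C system were exposed to chemicals for 24 h, then ICAM-1 was quantified by ELISA. Activity was fitted bidirectionally against the DMSO negative control baseline.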

[6] = BSK_3C_Proliferation: Cell Proliferation Assessment in the BioMAP Diversity Plus: 3C Assay (AID 2283006); conditions: primary human endothelial cells (HUVEC);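 for AC50: potency may reflect either rise or fall in cell number versus DMSO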
Method in brief: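 Human umbilical vein endothelial cells were grown sub-confluent and exposed to chemical for 48 h, then fixed with 10% TCA and stained with 0.1% sulforhodamine B; absorbance at 560 nm gave relative cell number, fitted bidirectionally against DMSO baseline.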

[7] = read-out: E-selectin (Homo sapiens) (UniProt P16581); assay: BSK_3C_Eselectin: BioMAP Diversity Plus: 3C Assay for Eselectin Biomarker Activity (AID 2283015); conditions: primary human endothelial cells (HUVEC); actives raise or lower the signal
Method in brief: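 HUVEC, 3C stimulation; compound exposure 24 h; E-selectin by ELISA; gain- or loss-of-signal fitted bidirectionally vs DMSO baseline.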

[8] = read-out: Interleukin-1 alpha (IL1a), IL1A (gene 3552); assay: BSK_BE3C_IL1a: BioMAP Diversity Plus: BE3C Assay for Interleukin-1 alpha (IL1a) Biomarker Activity (AID 2283016); conditions: primary human bronchial epithelial cells; actives raise or lower the signal
Method in brief: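 Human primary bronchial epithelial cells (BE3C system) were dosed with compound and IL-1a measured by ELISA 24 h later. Activity was fitted bidirectionally against DMSO baseline; cytotoxicity was tracked in parallel cultures by SRB total-protein staining.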

[9] = read-out: Plasminogen activator inhibitor-1 (PAI1), SERPINE1 (gene 5054); assay: BSK_BE3C_PAI1: BioMAP Diversity Plus: BE3C Assay for Plasminogen activator inhibitor-1 (PAI1) Biomarker Activity (AID 2283037); conditions: primary human bronchial epithelial cells; actives raise or lower the signal
Method in brief: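 Human primary bronchial epithelial cells were exposed to chemical for 24 h, then PAI-1 was quantified by ELISA. Activity was fitted bidirectionally relative to the DMSO negative control baseline.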

[10] = BSK_LPS_PGE2: BioMAP Diversity Plus: LPS Assay for Prostaglandin E2 (PGE2) Biomarker Activity (AID 2283082); conditions: primary human HUVEC with PBMC; actives raise or lower the signal;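 for AC50: secreted prostaglandin E2 measured by ELISA in LPS-stimulated co-culture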
Method in brief: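 HUVEC plus PBMC co-culture stimulated with LPS; secreted PGE2 quantified by ELISA 24 h after chemical dosing. Activity fitted bidirectionally against DMSO as negative control and baseline; parallel SRB total-protein staining served as cytotoxicity check.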

[11] = target: Retinoic acid receptor RXR-alpha (Homo sapiens) (UniProt P19793); assay: OT_NURR1_NURR1RXRa_0480: Odyssey Thera (OT) 8-hour HEK293T Protein Complementation Assay for Nurr1/retinoid X receptor (RXR) (AID 2283385; active = hit-call score of the fitted dose curve at least 0.9, where 1 is the maximum)
Method in brief: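 HEK293T cells expressing Nurr1 and RXRα fused to reporter fragments were dosed with compound for 8 hours. Complex formation was read as fluorescence intensity and analysed as gain of signal against DMSO as baseline.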

[12] = target: Retinoic acid receptor RXR-alpha (Homo sapiens) (UniProt P19793); assay: OT_NURR1_NURR1RXRa_1440: Odyssey Thera (OT) 24-hour HEK293T Protein Complementation Assay for Nurr1/retinoid X receptor (RXR) (AID 2283386; active = hit-call score of the fitted dose curve at least 0.9, where 1 is the maximum)
Method in brief: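 HEK293T cells were dosed with compound and read 24 h later by fluorescence intensity in a protein-fragment complementation format, where Nurr1–RXRα interaction reconstitutes a split reporter. Activity was fitted as gain of signal relative to DMSO baseline.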

[13] = target: Peroxisome proliferator-activated receptor gamma (Homo sapiens) (UniProt P37231); assay: OT_PPARg_PPARgSRC1_1440: Odyssey Thera (OT) 24-hour Protein-Complementation Assay for Peroxisome Proliferator-activated Receptor Gamma/ SRC-1 Co-activator (AID 2283388; active = hit-call score of the fitted dose curve at least 0.9, where 1 is the maximum;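 note: nuclear to cytoplasmic ratio of reconstituted Venus YFP fluorescence in fixed imaged cells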)
Method in brief: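 Readout: nuclear-to-cytoplasmic 488 nm fluorescence ratio, ≥350 cells per image, 8 images per well, after 24 h compound exposure of HEK293T expressing PPARg/SRC-1 split-YFP fusions. Activity fitted in positive direction against DMSO.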

[14] = ACEA_AR_agonist_AUC_viability: ACEA Biosciences xCELLigence Real-Time Cell Analysis on Androgen Receptor Agonism for Viability (AID 2283775; active = hit-call score of the fitted dose curve at least 0.9, where 1 is the maximum;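 for AC50: viability read 80 hours after compound addition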)
Method in brief: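 Read-out is area under the impedance curve at 80 h post-dose in 22Rv1 cells, with DMSO as baseline and signal loss taken as reduced viability. Compounds ran in duplicate from 100 uM final.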

[15] = ACEA_AR_antagonist_AUC_viability: ACEA Biosciences xCELLigence Real-Time Cell Analysis on Androgen Receptor Antagonism for Viability (AID 2283776; active = hit-call score of the fitted dose curve at least 0.9, where 1 is the maximum;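 note: area under impedance growth curve at 80 h after dosing as viability; hits lower the growth signal relative to DMSO meaning cytotoxicity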)
Method in brief: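 22Rv1 human prostate cancer cells were seeded on electrode plates, monitored overnight, then exposed to eight 1:4 dilutions from 100 uM final. Impedance-based growth kinetics at 80 h gave an AUC viability endpoint normalized to DMSO.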

[16] = CCTE_Harrill_HTTr_CellCount_MCF7: CCTE's Cell Proliferation Assessment for the High-Throughput Transcriptomics (HTTr) Platform, Harrill Lab (AID 2284012; active = hit-call score of the fitted dose curve at least 0.9, where 1 is the maximum;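 note: cells exposed to compound for six hours; intended direction is loss of nuclei count meaning fewer cells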)
Method in brief: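 MCF-7 cells were exposed for 6 h to an eight-point dilution series; Hoechst-labeled nuclei were counted by high content imaging. Curves were fitted bidirectionally against DMSO as negative control and baseline, with signal loss indicating reduced cell count.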

[17] = CCTE_Harrill_HTTr_Viability_MCF7: CCTE's 6-hour Cell Viability Assessment for the High-Throughput Transcriptomics (HTTr) Platform, in MCF-7 cells cultured in DMEM + 10% fetal bovine serum, Harrill Lab (AID 2284010)
Method in brief: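 Membrane integrity was scored by high-content imaging of propidium iodide dye exclusion after a 6 h exposure across an eight-point dilution series. Data were fitted bidirectionally relative to DMSO as negative control and baseline.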

[18] = target: human Retinoid X Receptor beta (RXRb), RXRB (gene 6257) (UniProt P28702); assay: ATG_RXRb_TRANS: Attagene TRANS-FACTORIAL HepG2 Assay for human Retinoid X Receptor beta (RXRb) (AID 2283013; active = hit-call score of the fitted dose curve at least 0.9, where 1 is the maximum)
Method in brief: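 HepG2 cells transiently transfected with multiplexed reporter units driven by GAL4-UAS and exogenous chimeric NR-Gal4 proteins; treated 24 h. Reporter mRNA measured by RT-PCR, 6-FAM labelling and capillary electrophoresis; gain-of-signal fitted versus DMSO baseline.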

[19] = target: Estrogen receptor beta (Homo sapiens) (UniProt Q92731); assay: OT_ER_ERbERb_0480: Odyssey Thera (OT) 8-hour HEK293T Protein-Complementation Assay for Estrogen Receptor-beta/-beta Homodimer (AID 2283357; active = hit-call score of the fitted dose curve at least 0.9, where 1 is the maximum;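 note: active means signal gain over DMSO baseline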)
Method in brief: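 Fluorescence intensity, nuclear for agonists and nuclear plus cytoplasmic for antagonists, was quantified by laser scanning cytometry versus vehicle after 8 h treatment. The cells were HEK293T stably carrying ER beta LBD fragment-complementation partners.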

[20] = target: Estrogen-related receptor gamma (Homo sapiens) (UniProt P62508); assay: ATG_ERRg_TRANS: Attagene TRANS-FACTORIAL HepG2 Assay for human Estrogen-Related Receptor gamma (ERRg) (AID 2282977; active = hit-call score of the fitted dose curve at least 0.9, where 1 is the maximum;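 note: hits increase reporter signal over DMSO so potencies reflect activators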); conditions: HepG2 Attagene TRANS reporter, ERRg transactivation
Method in brief: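 HepG2 cells transiently transfected with multiplexed GAL4-UAS reporter units and chimeric NR-Gal4 constructs were exposed to test chemicals for 24 h. Reporter mRNA was measured by RT-PCR, 6-FAM primer extension, HpaI digestion and capillary electrophoresis; gain-of-signal versus DMSO.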

Measured: AC50

human Retinoid X Receptor beta (RXRb), RXRB (gene 6257), sequence (P28702 whole entry, looked up, the tested form may be a part): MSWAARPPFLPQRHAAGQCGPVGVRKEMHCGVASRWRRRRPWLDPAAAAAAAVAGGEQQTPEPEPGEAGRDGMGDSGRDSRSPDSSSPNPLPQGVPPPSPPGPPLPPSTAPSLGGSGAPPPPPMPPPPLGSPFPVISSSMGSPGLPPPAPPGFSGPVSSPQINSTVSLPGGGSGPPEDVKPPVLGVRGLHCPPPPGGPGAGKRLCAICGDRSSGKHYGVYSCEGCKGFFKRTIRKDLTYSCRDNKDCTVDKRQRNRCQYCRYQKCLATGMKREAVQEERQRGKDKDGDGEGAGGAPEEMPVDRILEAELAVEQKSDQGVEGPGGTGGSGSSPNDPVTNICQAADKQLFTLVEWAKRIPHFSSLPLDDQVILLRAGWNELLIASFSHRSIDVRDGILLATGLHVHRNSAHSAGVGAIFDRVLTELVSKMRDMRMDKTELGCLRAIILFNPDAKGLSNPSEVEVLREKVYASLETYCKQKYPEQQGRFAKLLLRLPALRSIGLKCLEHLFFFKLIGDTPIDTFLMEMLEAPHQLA
Estrogen receptor beta (Homo sapiens), sequence (Q92731 whole entry, looked up, the tested form may be a part): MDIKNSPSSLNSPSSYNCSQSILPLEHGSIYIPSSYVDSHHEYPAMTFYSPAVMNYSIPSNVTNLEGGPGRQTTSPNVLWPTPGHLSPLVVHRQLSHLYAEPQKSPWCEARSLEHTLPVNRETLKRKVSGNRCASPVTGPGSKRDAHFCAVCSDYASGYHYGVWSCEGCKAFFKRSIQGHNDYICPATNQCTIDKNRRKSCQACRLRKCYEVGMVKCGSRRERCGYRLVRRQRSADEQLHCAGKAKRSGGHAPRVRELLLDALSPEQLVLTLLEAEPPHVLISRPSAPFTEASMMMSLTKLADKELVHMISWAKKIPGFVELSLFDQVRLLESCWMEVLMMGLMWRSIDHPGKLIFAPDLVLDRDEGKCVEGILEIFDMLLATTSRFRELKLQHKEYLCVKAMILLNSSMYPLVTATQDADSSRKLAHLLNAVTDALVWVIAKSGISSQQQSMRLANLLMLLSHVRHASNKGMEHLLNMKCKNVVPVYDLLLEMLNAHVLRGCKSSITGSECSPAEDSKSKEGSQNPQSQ
E-selectin (Homo sapiens), sequence (P16581 whole entry, looked up): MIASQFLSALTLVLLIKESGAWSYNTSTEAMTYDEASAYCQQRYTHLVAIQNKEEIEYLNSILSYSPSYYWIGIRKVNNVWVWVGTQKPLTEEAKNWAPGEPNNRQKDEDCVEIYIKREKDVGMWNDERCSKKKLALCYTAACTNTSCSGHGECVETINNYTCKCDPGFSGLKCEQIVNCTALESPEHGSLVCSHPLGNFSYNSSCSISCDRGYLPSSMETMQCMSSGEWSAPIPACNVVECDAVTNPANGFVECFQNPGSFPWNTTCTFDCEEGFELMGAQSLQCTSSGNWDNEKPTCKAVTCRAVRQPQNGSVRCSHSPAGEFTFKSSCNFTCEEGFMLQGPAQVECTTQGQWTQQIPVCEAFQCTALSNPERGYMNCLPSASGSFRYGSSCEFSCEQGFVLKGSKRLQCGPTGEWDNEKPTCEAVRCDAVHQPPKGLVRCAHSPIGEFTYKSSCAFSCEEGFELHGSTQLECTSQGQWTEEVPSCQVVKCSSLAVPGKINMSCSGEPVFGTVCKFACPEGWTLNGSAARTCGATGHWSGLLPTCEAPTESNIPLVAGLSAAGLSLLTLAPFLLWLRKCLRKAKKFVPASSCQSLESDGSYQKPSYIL
Peroxisome proliferator-activated receptor gamma (Homo sapiens), sequence (P37231 whole entry, looked up, the tested form may be a part): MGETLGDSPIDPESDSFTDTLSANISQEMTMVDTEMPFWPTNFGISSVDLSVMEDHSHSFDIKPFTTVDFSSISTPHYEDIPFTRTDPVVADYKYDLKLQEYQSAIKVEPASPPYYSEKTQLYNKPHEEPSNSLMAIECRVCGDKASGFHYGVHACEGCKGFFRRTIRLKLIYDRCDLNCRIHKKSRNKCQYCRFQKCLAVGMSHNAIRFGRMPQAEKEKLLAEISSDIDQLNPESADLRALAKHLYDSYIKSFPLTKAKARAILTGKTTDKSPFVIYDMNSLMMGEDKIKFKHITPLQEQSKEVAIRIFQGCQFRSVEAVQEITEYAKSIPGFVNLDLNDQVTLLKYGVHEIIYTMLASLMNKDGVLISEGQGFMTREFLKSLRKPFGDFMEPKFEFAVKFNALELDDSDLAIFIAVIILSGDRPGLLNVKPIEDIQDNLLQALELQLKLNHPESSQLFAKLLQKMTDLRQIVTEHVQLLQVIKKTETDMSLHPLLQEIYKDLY
Estrogen-related receptor gamma (Homo sapiens), sequence (P62508 whole entry, looked up, the tested form may be a part): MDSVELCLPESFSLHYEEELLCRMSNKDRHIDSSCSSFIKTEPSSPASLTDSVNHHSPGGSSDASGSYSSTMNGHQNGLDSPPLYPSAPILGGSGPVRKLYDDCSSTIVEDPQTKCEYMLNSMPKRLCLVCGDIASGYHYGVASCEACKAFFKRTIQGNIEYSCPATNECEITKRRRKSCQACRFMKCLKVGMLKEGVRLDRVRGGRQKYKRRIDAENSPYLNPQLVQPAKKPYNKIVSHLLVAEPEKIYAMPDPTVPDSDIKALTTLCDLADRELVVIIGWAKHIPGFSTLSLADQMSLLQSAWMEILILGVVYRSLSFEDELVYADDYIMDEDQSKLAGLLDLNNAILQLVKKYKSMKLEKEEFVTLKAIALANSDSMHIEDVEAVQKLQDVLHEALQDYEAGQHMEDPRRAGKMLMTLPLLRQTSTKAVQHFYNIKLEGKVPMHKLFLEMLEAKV
Retinoic acid receptor RXR-alpha (Homo sapiens), sequence (P19793 whole entry, looked up, the tested form may be a part): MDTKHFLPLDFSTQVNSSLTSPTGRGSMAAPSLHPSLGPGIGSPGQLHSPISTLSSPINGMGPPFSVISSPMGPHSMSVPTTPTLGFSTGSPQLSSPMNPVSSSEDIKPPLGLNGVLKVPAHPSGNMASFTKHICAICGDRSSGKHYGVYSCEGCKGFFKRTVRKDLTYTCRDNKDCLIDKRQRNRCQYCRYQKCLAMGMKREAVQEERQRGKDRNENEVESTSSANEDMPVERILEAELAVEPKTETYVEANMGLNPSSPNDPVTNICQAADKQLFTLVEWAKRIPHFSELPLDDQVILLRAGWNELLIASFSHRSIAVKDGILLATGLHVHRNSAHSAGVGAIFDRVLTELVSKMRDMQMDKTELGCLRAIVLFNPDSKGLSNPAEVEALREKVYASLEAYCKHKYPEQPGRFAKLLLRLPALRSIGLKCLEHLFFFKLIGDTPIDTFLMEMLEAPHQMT

CCCOC(=O)c1ccccc1C(=O)OCCC
active: [7] 36.4 µM
inactive: [1] | [2] | [3] | [4] | [5] | [6] | [8] | [9] | [10]

O=C(CCl)c1ccccc1
inactive: [9] | [11] | [13] | [16]
active: [1] 5.4 µM | [2] 6.89 µM | [3] 3.06 µM | [4] 4.98 µM | [5] 7.82 µM | [6] 6.81 µM | [7] 6.97 µM | [8] 32.6 µM | [10] 5.38 µM | [12] 11.6 µM | [14] 78.5 µM | [15] 69.7 µM

CCC[N+](=O)[O-]
inactive: [17] | [16]

CC(C)(O)C#N
inactive: [19] | [11] | [12] | [13] | [14] | [15] | [17] | [16]
active: [18] 78.5 µM

O=[N+]([O-])c1ccc(Cl)cc1
not listed: [11] | [13] | [15] | [16] | [17] | [18] | [20]
inactive: all other assays above

CCOP(=O)(OCC)OCC
inactive: [20] | [19] | [11] | [13] | [14]

Cc1ccccc1CCl
inactive: [20] | [18]

CC(C)(c1cc(Cl)c(O)c(Cl)c1)c1cc(Cl)c(O)c(Cl)c1
active: [1] 24.2 µM | [2] 9.36 µM | [3] 13.4 µM | [4] 32.1 µM | [5] 29.4 µM | [6] 15.2 µM | [7] 12 µM | [8] 5.29 µM | [10] 22.9 µM | [11] 74.7 µM | [12] 78.1 µM
inactive: [9] | [19] | [13] | [14] | [15]

CC(C)C(=O)Cl
inactive: [20] | [18]

C[C@]12CC[C@H](O)C[C@H]1CC[C@@H]1[C@@H]2C[C@@H](O)[C@]2(C)[C@@H](C3=CC(=O)OC3)CC[C@]12O
inactive: [20] | [18]

N#CCNCC#N
inactive: [20]

CNC(=N[N+](=O)[O-])NCC1CCOC1 (stereo unspecified)
inactive: [19] | [11] | [12] | [14] | [15] | [17]

Cc1ccc(C)c2ccccc12
inactive: [19] | [11] | [13] | [14]

C=Cc1cccc(CCl)c1
inactive: [18]

COc1ccc(CO)cc1
inactive: [1] | [2] | [3] | [4] | [5] | [6] | [18] | [7] | [8] | [9] | [10] | [17] | [16]
active: [9] 0.308 µM

C=COCCCl
inactive: [20] | [18] | [17] | [16]

C=CCO
inactive: [11] | [12] | [14]

CCCCCCC1CCOC1=O (stereo unspecified)
inactive: [20]

ClCC(Cl)Cl
inactive: [18]

CC(C)C#N
inactive: [13] | [14] | [15]

ClCCCCCCCl
inactive: [18]
